The values below come from PubChem BioAssay (EPA / NIEHS).

Inconclusive results are not listed. The source made the active and inactive calls. How the source made its calls: active means hit-call score of the fitted dose curve at least 0.9, where 1 is the maximum; inconclusive means response in the unintended direction; inactive means score below 0.9.

Read-out in the assay: xenobiotic metabolism (CYP1A2), CYP1A2 (gene 1544)
Description: CLD_CYP1A2_24hr: CellzDirect (CLD) Gene Expression Assay for xenobiotic metabolism (CYP1A2) at 24 hours (AID 2283683). The procedure: CLD_24hr is a cell-based, multiplexed-readout assay that uses hepatocyte, a human liver primary cell, with measurements taken at 24 hours after chemical dosing in a 96-well plate.CLD_CYP1A2_24hr is one of 16 assay component(s) measured or calculated from the CLD_24hr assay. It is designed to make measurements of mRNA induction, a form of inducible reporter, as detected with chemiluminescence signals by Quantitative Nuclease Protection Assay (qNPA) technology.Data from the assay component CLD_CYP1A2_24hr was analyzed at the endpoint, CLD_CYP1A2_24hr, in the positive analysis fitting direction relative to DMSO as the negative control and baseline of activity. Using a type of inducible reporter, gain-of-signal activity can be used to understand changes in the reporter gene as they relate to the gene CYP1A2. Furthermore, this assay endpoint can be referred to as a primary readout. To generalize the intended target to other relatable targets, this assay endpoint is annotated to the cyp intended target family, where subfamily is xenobiotic metabolism.
Human hepatocyte cultures were treated daily for two consecutive days with fresh dosing solutions containing appropriate concentrations of the 320 ToxCast chemicals (chemical identities were blinded to CellzDirect and other ToxCast collaborators), vehicle control (0.2% DMSO), and positive control inducers as summarized in Table 1. Due to the large number of treatment groups and chemicals examined, the ToxCast chemicals were divided into two groups (spanning two independent cultures of hepatocytes from separate donor preparations (Hu778: ToxCast plates 1 and 2; Hu776: ToxCast plates 3 and 4). Each preparation of human hepatocyte cultures was treated with respective vehicle control, medium only control, set of six positive controls/reference chemicals for the five hepatic receptor pathways, and a subset of eight of the ToxCast chemicals (indoxacarb, pyrithiobac-sodium, norflurazon, cyhalofop-butyl, methomyl, thiram, acetochlor, and propiconazole). These replicate data, coupled with internal replicates designed within the blinded ToxCast chemical library, provided additional data to evaluate interindividual differences between hepatocyte preparations and their potential impact on chemical profiles.Cell morphology and integrity were evaluated using phase-contrast microscopy as an indicator of hepatocyte cell health (Tyson & Green, 1987). Cultures for each treatment group (i.e., media, vehicle [0.2% DMSO], positive control inducers [multiple concentrations], and the ToxCast chemicals [multiple concentrations]) were observed and cell morphology was assessed relative to vehicle control cultures at each harvest time point (0, 6, 24, or 48 h). […] Images were evaluated at the conclusion of the study to assess changes in cell integrity and account for the effects of chemical exposure on uncharacteristic changes in concentration-dependent gene expression profiles. The results from these determinations of apparent cytotoxicity were annotated (yes/no) alongside the corresponding qNPA data for reference.At the conclusion of each treatment period, hepatocyte cultures (96-well) were washed with 1 volume of HBSS, lysed by addition of 25 ul ArrayPlate lysis buffer (HTG, Tucson, AZ), and 70 ul/well of Denaturation Oil, denatured by incubation at 95C for 10 min, and frozen at approximately -70C until analysis by nuclease protection assay (qNPA) (Roberts et al., 2007). For qNPA analysis, cell lysates were thawed at 50C for approximately 30 min, qNPA probes were added, and samples were incubated at 95C for 10 min to begin the detection process by denaturing the target RNA, dissociating the duplexes and secondary structure hybridization. At the conclusion of the hybridization period, S1 nuclease reagent was added to each sample to digest all nonprotected nucleotides at 50C for 60-90 min. […]
For the molecule `CCCN(CCC)C(=O)SCC`, the outcome was inactive.

`CCC(C)OC(=O)N1CCCCC1CCO` (stereo not given): the molecule was classed as inactive.

As to `CCN(CC)C(=O)c1cccc(C)c1`, the molecule was called inactive.

For `COc1nc(C)nc(NC(=O)NS(=O)(=O)c2ccccc2OCCCl)n1`, the outcome was inactive.

As for `c1ccc(Nc2ccccc2)cc1`, the AC50 is 6.41 µM (active).

With `COC(=O)c1ccccc1S(=O)(=O)NC(=O)Nc1nc(OC(F)F)cc(OC(F)F)n1`, the AC50 is 0.233 µM (active).

Consider `CCSC(=O)N(CC(C)C)CC(C)C`, for which the outcome was inactive.

For `Cc1nn(C)c(Oc2ccccc2)c1C=NOCc1ccc(C(=O)OC(C)(C)C)cc1`, the AC50 was 37.4 µM (active).

Regarding `COC(=O)c1ccc(I)cc1S(=O)(=O)NC(=O)Nc1nc(C)nc(OC)n1`, the molecule was called inactive.

As to `CCCCC(CC)CN1C(=O)C2C3C=CC(C3)C2C1=O` (stereo not given), the AC50 is 7.81 µM (active).

As to `COc1c(Cl)ccc(Cl)c1C(=O)O`, the molecule was classed as inactive.

Turning to `COC(=O)c1ccccc1C(=O)O`, the molecule was classed as inactive.

With `C#CCOC(=O)[C@@H](C)Oc1ccc(Oc2ncc(Cl)cc2F)cc1`, the result was inactive.

In the case of `CCOC(=O)C(C)Oc1ccc(Oc2nc3ccc(Cl)cc3o2)cc1` (stereo not given), the call was inactive.

Turning to `COC(=O)c1ccc(CNS(C)(=O)=O)cc1S(=O)(=O)NC(=O)Nc1nc(OC)cc(OC)n1`, the molecule was called inactive.

As for `COC(=O)c1cccc(C)c1S(=O)(=O)NC(=O)Nc1nc(OCC(F)(F)F)nc(N(C)C)n1`, the AC50 is 6.03 µM (active).

For `N#CSCSc1nc2ccccc2s1`, the AC50 is 7.18 µM (active).

Take `CSC(=O)c1cccc2nnsc12`: the AC50 was 20 µM (active).

As for `CC1(C)C(C=C(Cl)Cl)C1C(=O)OCc1cccc(Oc2ccccc2)c1` (stereo not given), the molecule was classed as inactive.

On to `CCOC(=O)NCCOc1ccc(Oc2ccccc2)cc1`, for which the molecule was classed as inactive.

As for `CCNc1nc(N)nc(Cl)n1`, the molecule was called inactive.

With `CC(C)(C)[C@@H](O)[C@@H](Cc1ccc(Cl)cc1)n1cncn1`, the molecule was classed as inactive.

For `Oc1ccc(C(c2ccc(O)cc2)C(Cl)(Cl)Cl)cc1`, the call was inactive.

Take `CCCCCCC(C)OC(=O)COc1nc(F)c(Cl)c(N)c1Cl` (stereo not given): the outcome was inactive.

As for `CN(C)C(=O)Nc1ccc(Cl)c(Cl)c1`, the concentration at half-maximal activity (AC50) was 4.42 µM (active).

For `OB(O)O`, the result was inactive.

Take `CCOC(=O)[C@H](C)Oc1ccc(Oc2nc3ccc(Cl)cc3o2)cc1`: the molecule was classed as inactive.

As for `CCOC(=O)C(C)Oc1ccc(Oc2cnc3cc(Cl)ccc3n2)cc1` (stereo not given), the molecule was classed as inactive.

Turning to `O=C(Nc1ccc([N+](=O)[O-])cc1Cl)c1cc(Cl)ccc1O`, the AC50 is 3.97 µM (active).

As for `CCCN(CCC)c1c([N+](=O)[O-])cc(C(F)(F)F)c(N)c1[N+](=O)[O-]`, the AC50 is 2.34 µM (active).

Regarding `CCCCC(CC)COC(=O)c1ccccc1C(=O)O` (stereo not given), the result was inactive.

For `S=C(S)NCCNC(=S)S.[Mn+2].[S-]C([S-])=NCCN=C([S-])[S-].[Zn+2]`, the outcome was inactive.

`CCCCOC(=O)[C@@H](C)Oc1ccc(Oc2ccc(C(F)(F)F)cn2)cc1`: the AC50 was 20 µM (active).

Regarding `S=C([S-])NCCNC(=S)[S-].[Mn+2]`, the result was inactive.

As for `CCCCCOC(=O)COc1cc(N2C(=O)C3=C(CCCC3)C2=O)c(F)cc1Cl`, the call was inactive.

On to `CCCCOCCOCCOCc1cc2c(cc1CCC)OCO2`, for which the AC50 is 0.858 µM (active).

In the case of `c1ccc2[nH]c(-c3cscn3)nc2c1`, the AC50 was 0.345 µM (active).

Consider `O=C(O)C1(C(=O)Nc2ccc(Cl)cc2Cl)CC1`, for which the AC50 is 20 µM (active).

Regarding `COC(=O)c1c(Cl)nn(C)c1S(=O)(=O)NC(=O)Nc1nc(OC)cc(OC)n1`, the AC50 was 0.797 µM (active).

With `CCN(Cc1c(F)cccc1Cl)c1c([N+](=O)[O-])cc(C(F)(F)F)cc1[N+](=O)[O-]`, the AC50 was 0.418 µM (active).
